This is a sample that favours compounds with a hit; in the whole collection about 3.1% have one here.
Mito fusion act – mitochondrial division inhibition or fusion activation | S. cerevisiae fusion-defective mutant growth rescue, CellTiterGlo 48 h | Potency, µM (highest dose often 46.1 µM), inactives show top-dose growth rescue (activation), usual class: activators | 320,000 compounds, 0.23% hits | AID 485298; further: potency means the concentration at half of the fitted maximal effect; % of control where 0% means no effect; nearly all actives have a fitted effect of over 45% in size
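Temperature-sensitive fusion-defective S. cerevisiae (e.g. fzo1-1, mgm1-5) were grown with compound in YPEG medium (3% ethanol, 3% glycerol) for 48 hours at 37C. Growth rescue was measured as viability by CellTiterGlo luminescence after 10 minutes at ambient.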
mIDH1 inhibitor – human IDH1 R132H inhibition; Potency, µM (doses to about 76.6 µM), without a hit: at the highest dose activity change, negative = inhibition, usual class: inhibitors; O75874; 390,000 compounds, 0.093% hits; AID 602179; IDH1-R132H enzyme, NADPH consumption, diaphorase/resazurin fluorescence; further: potency means the concentration at half of the fitted maximal effect; on the % scale 0 is the no-effect control and ±100 the full control effect; nearly all actives have a fitted effect of over 65% in size
Target sequence (O75874 whole entry R132H, stated change not applied): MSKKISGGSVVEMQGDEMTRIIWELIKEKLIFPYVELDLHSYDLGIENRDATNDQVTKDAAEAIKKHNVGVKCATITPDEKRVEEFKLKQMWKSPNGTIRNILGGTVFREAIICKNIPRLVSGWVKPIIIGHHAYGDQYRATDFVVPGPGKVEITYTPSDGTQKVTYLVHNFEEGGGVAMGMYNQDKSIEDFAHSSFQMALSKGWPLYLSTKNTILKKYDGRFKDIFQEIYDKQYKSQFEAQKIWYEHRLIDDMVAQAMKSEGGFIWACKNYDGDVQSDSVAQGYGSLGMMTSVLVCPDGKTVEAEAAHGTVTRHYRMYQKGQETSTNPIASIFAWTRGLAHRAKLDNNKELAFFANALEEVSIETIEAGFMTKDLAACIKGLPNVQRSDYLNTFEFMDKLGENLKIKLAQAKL
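IDH1-R132H (0.5 ug/mL dispensed) in pH 7.5 Tris buffer was preincubated 30 min with compound, then given a substrate mix of 0.016 mM NADPH and 2 mM alpha-KG for 80 min at room temperature; remaining NADPH was read by diaphorase/resazurin fluorescence.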
Nrf2 block – blocks Nrf2 signaling | A549 ARE-Fluc reporter, luciferase luminescence, 18-24 h | Potency, µM (series often up to 46 µM), inactives show at the top dose activity change, negative = inhibition, most hits filed as inhibitors | 360,000 compounds, 2.1% hits | AID 504444; further: potency means the concentration at half of the fitted maximal effect; on the % scale 0 is the no-effect control and ±100 the full control effect; nearly all actives have a fitted effect of over 60% in size
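Reporter: ARE-Fluc in A549. Exposure: 18-24 h, 37 °C, 5% CO2, 5% FBS OPTI-MEM. Readouts: fluorescent cytotoxicity (CellTiter-Fluor), then luminescent Nrf2 signal after BugLite.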
A549 tox – counter-screen for Nrf2 inhibitors: cytotoxicity in A549 cells | A549 ARE-Fluc cells, CellTiter-Fluor viability, 18-24 h | Potency, µM (titrated, usually from 46 µM), without a hit: at the top dose activity change, negative = cytotoxicity, hits mostly inhibitors | 390,000 compounds, 0.16% hits; further: potency means the concentration at half of the fitted maximal effect; on the % scale 0 is the no-effect control and ±100 the full control effect
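A549 ARE-Fluc cells in 5% FBS OPTI-MEM, 5000 cells/well, rested 2 h then exposed to compounds in concentration-response for 18-24 h at 37 °C. Viability by CellTiter-Fluor fluorescence (Ex 405/Em 525) after 30 min; luciferase luminescence (BugLite, 15 min, RT) read afterwards.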
TrxR1 substrate – is turned over as a substrate by rat TrxR1. purified TrxR1 substrate turnover, NADPH consumption readout. Potency, µM (series often up to 114 µM), for inactives: top-dose activity change, negative = substrate turnover. 390,000 compounds, 0.01% hits; further: potency means the concentration at half of the fitted maximal effect; on the % scale 0 is the no-effect control and ±100 the full control effect; nearly all actives have a fitted effect of over 50% in size
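Rat TrxR1, dispensed at 90 nM, was prereduced with 400 uM NADPH (final) for 5 min at ~22 deg C, then incubated with compound 15 min before 400 uM selenite. A first-read NADPH fluorescence drop versus no-compound background flagged substrates.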
TrxR1 inh – inhibitors of rat thioredoxin reductase 1; AID 588453; Potency, µM (titrated, usually from 114 µM), without a hit: top-dose activity change, negative = inhibition, usual class: inhibitors; O89049; 390,000 compounds, 1% hits; recombinant rTrxR1, NADPH fluorescence consumption, selenite substrate; further: potency means the concentration at half of the fitted maximal effect; on the % scale 0 is the no-effect control and ±100 the full control effect; nearly all actives have a fitted effect of over 65% in size
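Rat TrxR1 (90 nM in the dispensed reagent) was pre-reduced with 400 uM NADPH for 5 min at room temperature, then incubated with compound for 15 min. After 400 uM selenite was added, NADPH fluorescence (Ex 340/Em 450 nm) was followed for 8 min.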
IDH1 autofl – counter-screen for mutant IDH1 inhibitors: fluorescence interference; shares compounds with mIDH1 inhibitor; Resorufin detection reagent fluorescence interference, cell-free; 750 tested, under 10 active; inhibition of signal, % at 51.2 µM; AID 623980;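 further: 0% = wells with normal resorufin and full inhibition = wells lacking resorufin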
WT IDH1 inh – selectivity of mutant IDH1 inhibitors: human wild-type IDH1 | shares compounds with mIDH1 inhibitor | WT IDH1 enzyme, NADPH diaphorase/resazurin fluorescence | Potency, µM (highest dose often 115 µM), without a hit: at the top dose activity change, negative = inhibition, usual class: inhibitors | 750 compounds, 9% hits;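 further: potency means the concentration at half of the fitted maximal effect; 0% = full WT IDH1 enzyme control and full inhibition = no enzyme wells; nearly all actives have a fitted effect of over 55% in size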
Target sequence (O75874 whole entry, looked up): as the sequence (O75874 whole entry R132H, stated change not applied) above, with H132R counted along it
IDH1 R132H conf – confirmation of human mutant IDH1 inhibitors; shares compounds with mIDH1 inhibitor; IDH1 R132H enzyme, NADPH diaphorase/resazurin fluorescence; Potency, µM (series often up to 76.6 µM), without a hit: top-dose activity change, negative = inhibition, usual class: inhibitors; 750 compounds, 83% hits; AID 624002; further: potency means the concentration at half of the fitted maximal effect; nearly all actives have a fitted effect of over 50% in size
* hit, by the source's call; [ ] = remark or other dose. The call rests on the fitted dose curve; in most records, active means well fitted curve in the direction sought with a large enough effect; inconclusive means small, poorly fitted or top-dose-only effect, or another doubt; inactive means no such curve, though single readings can be large; an effect the other way counts as inactive or inconclusive.

Results for CC(=O)SC1CC(=O)N(c2ccc(C(C)(C)C)cc2)C1=O (stereo unspecified) ?
Mito fusion act: -2%; mIDH1 inhibitor: inconclusive; Nrf2 block: -14%; A549 tox: 1%; TrxR1 substrate: 12%[57.1 µM]; TrxR1 inh: 19%[57.1 µM]; IDH1 autofl: 3; WT IDH1 inh: 2%; IDH1 R132H conf: 22µM*

How did Cc1cc(C)c2c(=N)c3ccccc3n(CCCCCCCCn3c4ccccc4c(=N)c4c(C)cc(C)nc43)c2n1 do in these assays?
mIDH1 inhibitor: 52µM*; Nrf2 block: inconclusive; A549 tox: inconclusive; TrxR1 substrate: 5%; TrxR1 inh: -8%; IDH1 autofl: -9; WT IDH1 inh: 2%; IDH1 R132H conf: 28µM*

Results for Cc1ccc(NC(=O)CCCn2c(=O)c3cccn3c3cccnc32)c(Cl)c1 ?
mIDH1 inhibitor: -14%; Nrf2 block: -4%; A549 tox: 5%; TrxR1 substrate: 0%; TrxR1 inh: 4%

What do the screens show for `NNc1nnnc2c1sc1nc(N3CCOCC3)c3c(c12)CCCC3`?
Mito fusion act: 0%; mIDH1 inhibitor: 52µM*; Nrf2 block: 3%; A549 tox: -15%; TrxR1 substrate: 0%; TrxR1 inh: -19%; IDH1 autofl: -2; WT IDH1 inh: -15%; IDH1 R132H conf: inconclusive

What do the screens show for `CCOc1ccc(NC(=O)CSc2nnc(-c3ccc(OCC)cc3)o2)cc1`?
mIDH1 inhibitor: -7%; Nrf2 block: 1%; A549 tox: 15%; TrxR1 substrate: -2%; TrxR1 inh: 21%

What do the screens show for `Cc1ccc(S(=O)(=O)Nc2ccc(S(=O)(=O)Nc3nccs3)cc2)cc1C`?
mIDH1 inhibitor: 52µM*; Nrf2 block: -1%; A549 tox: -2%; TrxR1 substrate: 0%; TrxR1 inh: 22%; IDH1 autofl: 2; WT IDH1 inh: 15%; IDH1 R132H conf: 45µM*

How did CSc1ccc(C2c3c(-c4ccccc4O)n[nH]c3C(=O)N2Cc2ccncc2)cc1 (stereo unspecified) do in these assays?
mIDH1 inhibitor: 40µM*; Nrf2 block: -13%; A549 tox: -5%; TrxR1 substrate: -4%; TrxR1 inh: 22%; IDH1 autofl: 0; WT IDH1 inh: 4%; IDH1 R132H conf: 28µM*

How did COc1ccc(Cl)cc1N(C(=O)c1ccco1)C(C(=O)NC1CCCC1)c1cccnc1 (stereo unspecified) do in these assays?
Mito fusion act: 5%; mIDH1 inhibitor: inconclusive; Nrf2 block: 12%; A549 tox: -6%; TrxR1 substrate: -1%; TrxR1 inh: 6%; IDH1 autofl: 2; WT IDH1 inh: -2%; IDH1 R132H conf: inconclusive
